# Calls of active or inactive are those of the source. Unless noted, no rule for the calls is given here.
# Assays:
# [1] = tested on: XIP peptide (Xip251-270) binding; assay: small-molecule binders of XIP peptide, primary screen, biochemical, small-molecule microarray, fluorescence 635/667 nm, 0.1 µg/mL protein (AID 1182); conditions: fluorescent protein binding, 635 nm, higher = more signal, called active from +8 up or from −8 down
# XIP peptide (Xip251-270) = assay: small-molecule binders of XIP peptide, primary screen, biochemical, small-molecule microarray, fluorescence 635/667 nm, 0.5 µg/mL protein (AID 1183); conditions: small-molecule microarray binding, fluorescence 635 nm; higher = more signal
# [2] = Plasmodium falciparum growth inhibition, primary screen, strain 3D7, DAPI fluorescence, 100 nL (AID 1184);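 also: parasites grown inside human red blood cells in medium with human serum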; conditions: P. falciparum 3D7 growth, 3 d, higher = more signal
# [3] = biological target: Homeobox protein Hox-A13 (Mus musculus) (UniProt Q62424); assay: inhibitors of HoxA13-DNA binding, primary screen, biochemical, fluorescence polarization, labeled oligonucleotide (AID 1185); conditions: 15 min, higher = more signal, called active from +8 up or from −8 down
# Sequence of Homeobox protein Hox-A13 (Mus musculus) (Q62424 whole entry, looked up): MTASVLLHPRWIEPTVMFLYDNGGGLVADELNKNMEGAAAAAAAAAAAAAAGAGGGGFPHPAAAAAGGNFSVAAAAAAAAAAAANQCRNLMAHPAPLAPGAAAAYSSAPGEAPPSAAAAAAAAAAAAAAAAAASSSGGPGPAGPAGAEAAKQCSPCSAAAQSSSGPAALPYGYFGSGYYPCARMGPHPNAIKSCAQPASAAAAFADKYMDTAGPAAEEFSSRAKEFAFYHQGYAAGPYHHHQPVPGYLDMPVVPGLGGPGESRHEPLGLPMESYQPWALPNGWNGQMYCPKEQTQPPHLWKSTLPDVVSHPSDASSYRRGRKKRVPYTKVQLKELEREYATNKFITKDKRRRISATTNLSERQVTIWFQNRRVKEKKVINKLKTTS
# [4] = inhibitors of hydroxyurea-induced Chk1 phosphorylation, primary screen, imaging, HeLa, phospho-Chk1 antibody, percent positive cells (AID 1186); conditions: hydroxyurea-induced phospho-Chk1 immunofluorescence imaging, higher = more signal
# [5] = inhibitors of hydroxyurea-induced Chk1 phosphorylation, primary screen, imaging, HeLa, phospho-Chk1 nuclear intensity (AID 1187); conditions: hydroxyurea-induced phospho-Chk1 immunofluorescence imaging, higher = more signal
Structure (SMILES),composite z-score [1],composite z-score (XIP peptide (Xip251-270)),z-score [2],z-score [3],z-score [4],z-score [5]
C=C(/C(=C/C[C@@H](OC(=O)c1ccncc1)c1ccc(CO)o1)c1cc(C(=O)OC)ccc1OC)C(C)C,0.18 (inactive),0.813,-1.01,-4.08 (inactive),-0.471 (inactive),0.811 (inactive)
CN(C)CCCCCCNC(=O)[C@@H]1C[C@@H]2C(=O)N[C@@H](Cc3ccccc3)C(=O)N2[C@@H]1c1cccc(OCCO)c1,2.15 (inactive),0.809,0.526,-4.13 (inactive),0.0258 (inactive),-0.024 (inactive)
COc1ccc([Si](C)(C)[C@H]2[C@H](CCO)O[C@@]3(C(=O)N(Cc4cccc(N5C(=O)c6cccc7cccc5c67)c4)c4ccccc43)[C@@H]2C)cc1,0.834 (inactive),0.512,-2.82,-1.61 (inactive),-0.283 (inactive),-0.304 (inactive)
NC(=O)[C@@]1(CCS(=O)(=O)c2ccccc2)N=C(c2ccc(OCCCO)cc2)O[C@H]1c1ccccc1,1.11 (inactive),0.863,-1.9,-6.86 (inactive),0.0218 (inactive),0.56 (inactive)
COCCOC(=O)N1C(=O)[C@@]2(c3cc(C#Cc4ccc(OC)cc4)ccc31)[C@H](C(N)=O)[C@H]1C(=O)O[C@H](c3ccccc3)[C@H](c3ccccc3)N1[C@@H]2c1ccc(O)cc1,-0.0197 (inactive),0.0645,-1.69,2.03 (inactive),-0.0863 (inactive),0.243 (inactive)
[N-]=[N+]=NCc1ccccc1C[C@@]1(C(=O)NCc2ccccc2)N=C(c2ccc(OCCCO)cc2)O[C@@H]1c1ccccc1CN=[N+]=[N-],0.804 (inactive),0.735,-2.59,3.34 (inactive),-0.174 (inactive),-0.332 (inactive)
CC(C)N1C(=O)c2ccccc2[C@](C)(C(=O)NCCCN(C)C)[C@@H]1c1ccc(CO)cc1,0.289 (inactive),0.431,0.191,-1.73 (inactive),0.0165 (inactive),0.149 (inactive)
OCCCc1cc[n+](Cc2cccc(OC(F)(F)F)c2)cc1,0.307 (inactive),0.768,-1.47,-3.06 (inactive),-0.284 (inactive),-0.678 (inactive)
NC(=O)NCC#Cc1ccc2c(c1)[C@]1(C(=O)N2)[C@H](c2ccc(O)cc2)N2[C@H](c3ccccc3)[C@H](c3ccccc3)OC(=O)[C@H]2[C@@H]1C(=O)N1CCN(c2ncccn2)CC1,0.17 (inactive),0.466,-0.136,-1.61 (inactive),0.477 (inactive),1.04 (inactive)
C=CC[C@]1(C(=O)NCCN2CCOCC2)N=C(c2ccc(OCCCO)cc2)O[C@H]1c1ccccc1N=[N+]=[N-],3.25 (inactive),0.819,-2.27,-3.35 (inactive),-0.56 (inactive),-0.265 (inactive)
O=C(NCc1ccccc1)[C@@H]1c2ccccc2C(=O)N(C2CCCCC2)[C@H]1c1ccc(CO)cc1,0.81 (inactive),0.732,-0.667,-2.81 (inactive),-0.13 (inactive),-0.296 (inactive)
O=C1O[C@@H](c2ccccc2)[C@@H](c2ccccc2)N2[C@@H](c3ccc(O)cc3)[C@]3(C(=O)Nc4ccc(C#CCCO)cc43)[C@@H](C(=O)N3CCCCCCC3)[C@H]12,0.868 (inactive),0.876,-1.1,1.7 (inactive),-0.149 (inactive),-0.56 (inactive)
CC1CC/C=C\[C@H]2OC34C=CCN(Cn5nnc6ccccc65)C(=O)[C@H]3N(CCCO)C(=O)[C@@H]4C2C(=O)O1 (some centres undefined),0.75 (inactive),0.13,-0.0633,-5.65 (inactive),-0.86 (inactive),-0.909 (inactive)
CCCNC(=O)[C@@]1(C)c2ccccc2C(=O)N(Cc2cc(F)cc(C(F)(F)F)c2)[C@H]1c1ccc(CO)cc1,1.33 (inactive),0.718,-0.8,-3.51 (inactive),0.309 (inactive),0.226 (inactive)
CCOC(=O)C1=CC[C@@H](c2cccc(Cl)c2)N(S(=O)(=O)c2ccc(C)cc2)[C@H]1c1ccc(C#N)cc1,0.197 (inactive),0.73,-2.12,1.05 (inactive),0.645 (inactive),-0.118 (inactive)
CC[C@@H]1C=C(C(=O)O)[C@H](c2ccc(C(C)C)cc2)N1S(=O)(=O)c1ccc(C)cc1,0.719 (inactive),0.924,-0.646,-5.17 (inactive),0.122 (inactive),-0.118 (inactive)
COCC1C2CC[C@H]3C(OCc4ccc(F)cc4C(F)(F)F)OC[C@]4(C)[C@H]3C2=C(CN4C(=O)OC(C)(C)C)[C@H](C)C1COC (some centres undefined),1.84 (inactive),0.761,-1.06,-3 (inactive),-0.43 (inactive),-0.0765 (inactive)

Structure (SMILES),composite z-score [1],composite z-score (XIP peptide (Xip251-270)),z-score [2],z-score [3],z-score [4],z-score [5]
COc1cc(CO)cc(I)c1O[C@H]1C=C(C(=O)NCCO)C[C@@H](N(CCc2cccc(F)c2)C(=O)CCC2CCCC2)[C@@H]1O,0.131 (inactive),0.65,-2.18,-6.89 (inactive),0.624 (inactive),0.824 (inactive)
COCCOC(=O)N1C(=O)[C@@]2(c3cc(C#CC4(O)CCCCCC4)ccc31)[C@H](c1ccc(O)cc1)N1[C@H](c3ccccc3)[C@H](c3ccccc3)OC(=O)[C@H]1[C@@H]2C(=O)N1CCc2cc(OC)c(OC)cc2C1,-0.455 (inactive),0.839,0.0635,-0.954 (inactive),-0.404 (inactive),-0.466 (inactive)
CC(c1ccccc1)C(O)C1C=CC2C(=O)N(c3ccccc3)C(=O)C2N1Nc1ccccc1F (centres undefined),-0.093 (inactive),0.583,-0.436,-1.51 (inactive),-0.123 (inactive),0.104 (inactive)
COCCCNC(=O)[C@@]1(C)c2ccccc2C(=O)N(Cc2ccccc2)[C@H]1c1ccc(CO)cc1,0.132 (inactive),0.947,-1.35,-1.86 (inactive),-0.258 (inactive),-0.432 (inactive)
O=C1[C@H]2C=C(Br)[C@H](C[C@@H]2OCCOCCO)[C@@]12CO2,-0.0844 (inactive),0.798,-0.334,-0.559 (inactive),-0.051 (inactive),-0.0596 (inactive)
COc1ccc(CCNC(=O)[C@@]2(C)c3ccccc3C(=O)N(Cc3ccccc3)[C@H]2c2ccc(CO)cc2)cc1,1.12 (inactive),0.859,-1.93,-4.95 (inactive),-0.281 (inactive),-0.173 (inactive)
C[C@H]1C2[C@H](Cc3ccccc3)NC(=O)[C@]23C(=O)N[C@H](Cc2ccccc2)C(=O)N[C@H](Cc2ccccc2)C(=O)NC/C=C/CCC/C=C/C3[C@@H]2O[C@]12C (some centres undefined),0.353 (inactive),0.518,-1.71,-5.67 (inactive),0.275 (inactive),0.371 (inactive)
C=CCC(OC(C)=O)[C@@H]1[C@@H](N(Cc2cc3ccccc3o2)C(=O)c2ccc(-c3ccccc3)cc2)c2cc(OCCCO)ccc2N1C(=O)Cc1ccc2ccccc2c1 (some centres undefined),-0.317 (inactive),-0.269,-0.835,-0.738 (inactive),0.485 (inactive),0.467 (inactive)
Cc1ccc(S[C@]2(C(=O)NCc3ccccc3)CC(=O)N(Cc3cc(C(F)(F)F)cc(C(F)(F)F)c3)[C@@H]2c2ccc(CO)cc2)cc1,-0.384 (inactive),0.365,-0.398,-2.38 (inactive),0.199 (inactive),0.311 (inactive)
C=CCN1Cc2ccccc2C[C@]2(N=C(c3ccc(OCCCO)cc3)O[C@@H]2c2ccccc2)C1=O,1.27 (inactive),0.824,-2.31,-3.62 (inactive),-0.802 (inactive),-0.978 (inactive)
COCCOC(=O)N1C(=O)[C@@]2(c3cc(C#CCCO)ccc31)[C@H](C(=O)NC[C@H](O)c1ccccc1)[C@H]1C(=O)O[C@H](c3ccccc3)[C@H](c3ccccc3)N1[C@@H]2c1ccc(OCCO)cc1,-0.0001 (inactive),0.577,-1.99,-1.64 (inactive),0.0945 (inactive),0.298 (inactive)
CC1CC/C=C\[C@H]2OC34C=CCN(c5ccc6ccccc6c5)C(=O)[C@H]3N(CCCCCO)C(=O)[C@@H]4C2C(=O)O1 (some centres undefined),1.37 (inactive),-0.165,-0.0643,-6.06 (inactive),0.549 (inactive),-0.382 (inactive)
C=C(CCCC)C(=O)CC[C@H](OC(=O)c1ccccc1-c1ccccc1C(=O)O)c1ccc(CO)o1,0.556 (inactive),0.582,-0.714,-6.05 (inactive),-0.131 (inactive),-0.23 (inactive)
CCN(CC)c1ccc(N2CC=CC34O[C@@H]5C=CCOC(=O)[C@@H]5[C@H]3C(=O)N(CCCCCO)[C@@H]4C2=O)cc1 (some centres undefined),0.614 (inactive),-0.982,-0.232,-5.05 (inactive),-0.23 (inactive),-0.33 (inactive)
COCCOC(=O)N1C(=O)[C@@]2(c3ccccc31)[C@H](C(=O)N1CCCCCCC1)[C@H]1C(=O)O[C@H](c3ccccc3)[C@H](c3ccccc3)N1[C@@H]2c1ccccc1OCCO,2.16 (inactive),0.83,-2.1,3.39 (inactive),-0.26 (inactive),-0.299 (inactive)
C#C[C@H](O[Si](C#CCCCCCC)(C(C)C)C(C)C)c1ccccc1,0.0004 (inactive),-0.113,-1.32,-1.2 (inactive),-0.0616 (inactive),-0.0839 (inactive)
O=C(NCC(O)CO)[C@@]1(Cc2ccccc2)N=C(c2ccc(OCCCO)cc2)O[C@H]1c1ccccc1 (some centres undefined),0.502 (inactive),0.801,-1.22,-4 (inactive),-0.607 (inactive),-0.29 (inactive)

# — PubChem BioAssay
